{
  "source": "PubChem BioAssay AID463173",
  "about": "(ICCB-Longwood Screening Facility, Harvard Medical School, 2010)",
  "note": "Among all 52,000 compounds or so, about 4,300 (8.3%) were called active. Many of the other results were omitted from the sample, so actives are more common in it than they were. Values without a mark were called inactive. Rule as the data show it: active = survival mostly below about 52% (no sharp cut-off); inactive = mostly above about 56%.",
  "data": [
    {"test_system": "DeltatarO mutant", "test": "S. aureus survival, RN4220 and DeltatarO strains – OD600, teichoic acid synthesis inhibitors, primary screen (AID 463173)", "details": "S. aureus RN4220 wild type/DeltatarO growth, OD600, 18 h, stronger effect = lower value, screened at 18.75 µg/mL (by protocol)", "values": [
      {"smiles": "Cc1sc2ncn(CC(=O)N3CCN(c4ccc(F)cc4)CC3)c(=O)c2c1S(=O)(=O)N1CCC(C)CC1", "survival": "75%"},
      {"smiles": "NNC(=O)CSc1c(-c2cccs2)[nH]c2ccccc12", "survival": "84%"},
      {"smiles": "CCOc1ccc(CNC(=O)c2cnc3sc(N4CCC(C)CC4)nn3c2=O)cc1OC", "survival": "74%"},
      {"smiles": "O=C1CC(Sc2ncccc2C(=O)O)C(=O)N1", "note": "(configuration not stated)", "survival": "95%"},
      {"smiles": "O=C(Cn1ncc2c(=O)oc3ccccc3c21)N1CCN(c2ccc(Cl)cc2)CC1", "survival": "93%"},
      {"smiles": "O=C1CN(C(=O)Cc2ccc(F)cc2)C(c2ccccc2)c2cc(Cl)ccc2N1", "note": "(configuration not stated)", "survival": "127%"},
      {"smiles": "Cc1nn(-c2ccccc2)c2sc(C(=O)Nc3cccc(O)c3)cc12", "survival": "5% (active)"},
      {"smiles": "COc1ccc(CNC(=O)c2cnc(N(C)C)nc2)cc1", "survival": "73%"},
      {"smiles": "CCCn1c(SCC(O)c2ccccc2)nc2ccccc21", "note": "(configuration not stated)", "survival": "86%"},
      {"smiles": "Cc1cccc(C)c1OCC(=O)Nc1nonc1-c1ccc(Br)cc1", "survival": "41% (active)"},
      {"smiles": "NC(=O)c1c(NC(=O)c2cc(-c3ccc(F)cc3)on2)sc2c1CCCC2", "survival": "62%"},
      {"smiles": "COc1ccc(NC(=O)CCc2nnc3n(C)c(=O)c4sccc4n23)cc1Cl", "survival": "78%"},
      {"smiles": "COc1ccc(-c2cc3ncc(C(=O)c4cc([N+](=O)[O-])ccc4O)cn3n2)cc1", "survival": "33% (active)"},
      {"smiles": "Cc1nnc2c3ccccc3nc(N3CCN(c4cccc(Cl)c4)CC3)n12", "survival": "92%"},
      {"smiles": "CCN(CCCNC(=O)c1cc2c(=O)n(CC)c3ccccc3c2s1)c1cccc(C)c1", "survival": "42% (active)"},
      {"smiles": "CCc1ccc2oc(-c3cccc(NC(=O)COc4ccccc4Cl)c3)nc2c1", "survival": "57%"},
      {"smiles": "COc1ccc(Cn2c(=O)sc3ccccc32)cc1", "survival": "74%"},
      {"smiles": "Cc1ccc(-c2nc3ccccn3c2Nc2ccc3c(c2)OCO3)o1", "survival": "34% (active)"},
      {"smiles": "COCCn1nnnc1C(c1ccc2ncccc2c1)N1CCc2ccccc21", "note": "(configuration not stated)", "survival": "98%"},
      {"smiles": "Cc1ccc(OCCSc2nc(-c3ccccc3C)nc3cc(=O)[nH]n23)cc1Cl", "survival": "106%"},
      {"smiles": "COc1ccc(CCNc2oc(COc3cccc(C)c3)nc2C#N)cc1OC", "survival": "95%"},
      {"smiles": "O=C(O)c1ccccc1NC(=O)N1c2ccccc2Sc2ccccc21", "survival": "40% (active)"},
      {"smiles": "Cc1ccc(NC(=O)c2oc3ccc(S(=O)(=O)N4CCOCC4)cc3c2C)c(C)c1", "survival": "125%"},
      {"smiles": "CCOc1ccc(NC(=O)N(Cc2c[nH]c3ccccc23)C2CCCCCC2)cc1", "survival": "79%"},
      {"smiles": "Cc1ccc(C)c(NC(=O)CN2C(=O)c3cccnc3Oc3ccc(C)cc32)c1", "survival": "80%"},
      {"smiles": "COc1ccc(NC(=O)CSc2nc(-c3ccccc3)cc(-c3cc(OC)c(OC)c(OC)c3)c2C#N)c(OC)c1", "survival": "54%"},
      {"smiles": "COc1ccc(N2CCN(S(=O)(=O)c3csc(C(N)=O)c3)CC2)cc1", "survival": "90%"},
      {"smiles": "Cc1cccc(C(=O)n2nc(-c3cccnc3)nc2NCc2ccc(F)cc2)c1", "survival": "54%"},
      {"smiles": "COc1ccc(N2CCN(C(=O)c3cc4sccc4n3Cc3ccccc3)CC2)cc1", "survival": "92%"},
      {"smiles": "O=C(Nc1cccc(Cl)c1)C(Cc1ccccc1)n1cccc1", "note": "(configuration not stated)", "survival": "11% (active)"},
      {"smiles": "COc1cccc(N2CCN(C(=O)CCn3nc(C)c(S(=O)(=O)N4CCCC4)c3C)CC2)c1", "survival": "92%"},
      {"smiles": "CCc1c(C)sc2c1CCN(Cc1cccc(OC)c1)C2c1ccccc1", "note": "(configuration not stated)", "survival": "60%"},
      {"smiles": "CCCCc1cc(=O)oc2cc(C)c3c(C(C)(C)C)coc3c12", "survival": "102%"},
      {"smiles": "O=C(c1cccc(Cl)c1)N1c2ncnn2C2(CCCCC2)[C@@H]2CCCC[C@@H]21", "survival": "80%"},
      {"smiles": "CCc1cc(=O)[nH]c(SCc2nc(-c3ccccc3C)no2)n1", "survival": "84%"},
      {"smiles": "Cc1c(Cl)cccc1NC(=O)C(=O)NCCc1csc2nc(-c3ccccc3F)nn12", "survival": "6% (active)"},
      {"smiles": "Cc1cc(NS(=O)(=O)c2ccc3nc(-c4ccccc4)[nH]c3c2)ccc1Br", "survival": "-2% (active)"},
      {"smiles": "Cc1c(-c2nc(-c3ccccc3)no2)nnn1-c1cccc(C(F)(F)F)c1", "survival": "80%"},
      {"smiles": "CCCCN(Cc1ccccc1)S(=O)(=O)c1ccc2c(c1)CC(C)N2C(=O)CC", "note": "(configuration not stated)", "survival": "99%"},
      {"smiles": "CCOCCCNC(=O)C1CCCN(c2ncnc3onc(C)c23)C1", "note": "(configuration not stated)", "survival": "68%"},
      {"smiles": "Cc1ccc(C(=O)COC(=O)c2cccc(NC(=O)c3ccc(Cl)cc3Cl)c2)cc1", "survival": "61%"},
      {"smiles": "Cc1cc(C(=O)NCC(=O)O)c(C)o1", "survival": "76%"},
      {"smiles": "CCCCOC(=O)c1ccc(NC(=O)/C(C#N)=C/c2ccc(-c3ccccc3)o2)cc1", "survival": "32% (active)"},
      {"smiles": "Cc1cccn2c(=O)cc(COc3ccc(NC(=O)c4cccc(F)c4)cc3)nc12", "survival": "17% (active)"},
      {"smiles": "Cc1cc(NC(=O)CSc2nc3c([nH]c4ccccc43)c(=O)n2-c2ccccc2F)no1", "survival": "88%"},
      {"smiles": "Cc1ccc(Cl)cc1N1CCN(C(=O)CCC(=O)Nc2ccc3nc(N4CCC(C)CC4)cc(C)c3c2)CC1", "survival": "52%"},
      {"smiles": "Cc1ccccc1-c1nn2c(=O)cc(CN3CCN(C(=O)c4ccc(C(C)(C)C)cc4)CC3)nc2s1", "survival": "97%"}
    ]}
  ]
}
